Screening results deposited in PubChem by National Center for Advancing Translational Sciences (NCATS).
A selection: hits, their analogues and other compounds. The true share with any hit is near 0.74%.
Vif-A3F inh – blocks the Vif interaction with APOBEC3F; HeLa A3F-eYFP + Vif (tagged APOBEC3F with the HIV-1 protein that degrades it), YFP fluorescence increase; Potency, µM (series often up to 46.1 µM); 0.2% of 390,000 active; AID 602313; note: nearly all actives have a fitted effect of over 65% in size
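Fluorescence increase (Ex 488/Em 500-530) after overnight compound treatment at 37 deg C flags inhibition of Vif-driven A3F-eYFP loss in stable HeLa A3F-eYFP/Vif cells seeded overnight beforehand.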
PINK1 modulator – changes PINK1 expression | Potency, µM (highest dose often 76.6 µM), most hits filed as activators | 0.2% of 410,000 active | PINK1 immunofluorescence, high-content cytometry, 24 h; active = well fitted activation curve with a large enough effect; inconclusive = small, poorly fitted or top-dose-only effect; cell line not stated here; note: nearly all actives have a fitted effect of over 65% in size
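Cells are seeded, rested 12 hours, then given compound at five concentrations or DMSO for 24 hours. After fixation, blocking and antibody staining, PINK1 amount and mitochondrial localization are scored; CCCP serves as control.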
LDHA block – inhibitors of human lactate dehydrogenase A; P00338; activity change, % (values are at about 110 or 230 µM); purified LDHA, NADH/diaphorase-resazurin fluorescence; stronger effect = lower value; 0.15% of 480,000 active; AID 1347041; in the data active = activity change below about -30%; inconclusive = mostly about -25% to -30%
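Human LDH5 at 2 nM final in Tris HCl pH 7.4 with 0.06 mM NADH and 0.2 mM pyruvate, reacted 5 minutes at room temperature. Remaining NADH coupled via diaphorase/resazurin; resorufin fluorescence read at 0 and 20 minutes, normalized to enzyme-free and DMSO wells.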
Glioma ERSR ind – induces the endoplasmic reticulum stress response in human glioma cells; U87-MG GRP78 promoter luciferase reporter, 16 h; Potency, µM, actives largely listed as activators; 0.02% of 420,000 active; AID 602332; note: series mostly up to about 76 µM; nearly all actives have a fitted effect of over 35% in size
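ERSR induction read as luciferase luminescence (Bright-Glo, 10 min at room temperature) in stably transfected human U87-MG glioma cells exposed to compounds for 16 h, using GRP78 as sensor.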
pAkt inh – blocks phosphorylation of Akt; Neuro2A IGF-stimulated pAkt S473 HTRF, 20 min; stronger effect = lower value; activity change, % for hits at 50 µM; 0.32% of 360,000 active; AID 651550; in the data active = activity change below about -80%; inconclusive = mostly about -51% to -80%
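Neuro2A cells in DMEM with 0.5% FBS, overnight at 37 deg C, given compound at single 50 µM final, then IGF (6 nM final) for 20 min at 37 deg C. Lysed; phospho-Akt Ser473 by HTRF after 24 h, 665/615 ratio.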
Vif-APOBEC3G blk – Vif-A3G binding inhibition; 0.076% of 410,000 active; AID 602310; Potency, µM (top dose mostly 46.1 µM), actives largely listed as inhibitors; HeLa A3G-eYFP + Vif (tagged APOBEC3G with the HIV-1 protein that degrades it), YFP fluorescence, overnight; Q9HC16; note: nearly all actives have a fitted effect of over 60% in size
Target sequence (Q9HC16 whole entry, looked up): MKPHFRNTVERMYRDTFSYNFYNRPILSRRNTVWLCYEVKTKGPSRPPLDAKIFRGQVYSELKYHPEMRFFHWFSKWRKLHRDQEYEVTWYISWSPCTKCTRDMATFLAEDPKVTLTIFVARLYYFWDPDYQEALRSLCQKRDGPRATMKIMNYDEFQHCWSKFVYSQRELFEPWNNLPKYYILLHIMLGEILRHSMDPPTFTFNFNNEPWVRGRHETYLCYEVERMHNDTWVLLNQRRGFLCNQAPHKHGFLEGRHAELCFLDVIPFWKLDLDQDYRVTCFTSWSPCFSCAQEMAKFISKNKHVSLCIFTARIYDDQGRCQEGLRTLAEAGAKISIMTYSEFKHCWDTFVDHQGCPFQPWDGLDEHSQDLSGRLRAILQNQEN
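HeLa cells stably expressing Vif and C-terminally eYFP-tagged A3G, seeded overnight at 37 deg C, then exposed to compound by pintool overnight at 37 deg C. Rise in yellow fluorescence (Ex 488/Em 500-530, Acumen) marks blocked Vif-driven A3G degradation.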
A number is an active result; n = inactive; u = inconclusive; x = not tested or not shown; ! = repeats disagree. Unless noted, calls come from the whole dose curve; as a rule, active = well fitted curve in the direction sought with a large enough effect; inconclusive = small, poorly fitted or top-dose-only effect, or another doubt; inactive = no such curve, though single readings can be large; an effect the other way counts as inactive or inconclusive.

SMILES	Vif-A3F inh	PINK1 modulator	LDHA block	Glioma ERSR ind	pAkt inh	Vif-APOBEC3G blk
O=C(/C=C/c1ccco1)Nc1ccc(Oc2ccc(Cl)cc2)cc1	n	n	n	n	-107.9%	n
CC(C)(C)C1CCC2(CC1)C(C#N)=C(SCC(=O)Nc1ccccc1)NC(=O)C2C#N (stereo not drawn)	n	22µM	n	n	n	n
O=c1[nH]c2ccc([N+](=O)[O-])cc2nc1/C=C(\O)c1ccccc1	u	28µM	n	n	n	n
CC(=O)NC(c1ccco1)c1cc(F)c2cccnc2c1O (stereo not drawn)	u	n	n	n	x	u
O=C(O)c1cc(-c2ccc(/C=C3/SC(=S)N(Cc4ccccc4)C3=O)o2)ccc1Cl	u	n	n	n	n	n
CCN1CC=C2C(C#N)=C(N)C(C#N)(C#N)[C@H](c3cccc(OC)c3OC)[C@H]2C1	n	u	n	n	n	n
CCOc1ccc(C(=O)NCC(=O)OCC(=O)Nc2ccc(C)c(S(=O)(=O)N(C)C)c2)cc1	n	n	-31	n	n	n
COCCN1C=C(C(=O)OC)C(c2cc3c(cc2Br)OCO3)C(C(=O)OC)=C1	n	3.98µM	n	n	n	n
COc1ccc(NC(=O)N[C@@H](CCSC)C(=O)O)cc1Cl	n	n	n	n	-115.0%	n
O=C(CN1CCC(c2nc3ccccc3s2)CC1)NCc1ccccc1Cl	x	x	n	x	x	x
CCN(CC)c1ccc(C=NNc2ccc([N+](=O)[O-])cn2)cc1	3.55µM	n	n	n	n	u
CCCC1C2CN(C(C)C)CC=C2C(C#N)=C(N)C1(C#N)C#N (stereo not drawn)	n	10µM	n	n	n	n
COc1ccc(C2=NN3C(C2)c2cccc(OC)c2OC32CCN(C(C)=O)CC2)c(OC)c1 (stereo not drawn)	x	x	n	x	x	x
Cc1ccc(-c2cc(C(=O)N3CCOCC3C)n[nH]2)s1 (stereo not drawn)	x	x	n	x	x	x
COC(=O)C1=C(C)N(Cc2ccc(OC)cc2)C(=O)/C1=C\c1ccco1	n	n	n	n	n	n
COc1ccc(-c2cc(-c3cccs3)nc3sc(C#N)c(N)c23)cc1	11.2µM	n	n	n	n	u
O=C(CSc1nnc2ccccn12)N1CCN(S(=O)(=O)c2ccccc2)CC1	x	x	n	x	x	x
O=C(COC(=O)c1cccs1)c1ccccc1	n	n	n	n	-127%	n
COC(=O)c1cccc(S(=O)(=O)N(Cc2ccco2)Cc2cc3cc(OC)c(OC)cc3[nH]c2=O)c1	n	n	n	n	n	n
C/C(=N/O)c1cc(C(C)(C)C)c(O)c(C(C)(C)C)c1	n	n	n	n	-122.0%	n
COc1ccc(C(=O)c2sc3nc(C)cc(-c4cccs4)c3c2N)cc1OC	u	n	n	n	n	u
CN(C)c1ccc(C2C=C(c3ccc(Cl)cc3OC(F)F)Nc3ncnn32)cc1 (stereo not drawn)	x	n	n	n	n	8.9µM
O=C(Nc1cccc(Cl)c1Cl)c1snnc1-c1ccccc1	n	n	n	n	n	n
COc1ccc(NN=Nc2ccc([N+](=O)[O-])cc2)cc1	n	n	n	n	n	n
COc1cccc(N2C(=O)CC(c3c[nH]c4ccccc34)C2=O)c1 (stereo not drawn)	n	n	n	n	-102%	n
SMILES	Vif-A3F inh	PINK1 modulator	LDHA block	Glioma ERSR ind	pAkt inh	Vif-APOBEC3G blk
Cc1cccc(/N=C/c2sc3ccccc3c2O)n1	u	44.7µM	n	n	n	n
O=C(NCc1ccccc1)c1cc2cc(F)ccc2[nH]1	x	x	n	x	x	x
O=C(Nc1cc(C(F)(F)F)ccc1-n1cncn1)c1ccc([N+](=O)[O-])o1	12.6µM	n	n	u	n	u
COc1cc(/C=C2/SC(=Nc3ccc(O)cc3)NC2=O)ccc1O	25µM	n	n	n	n	u
O=C(N/N=C/c1ccccc1)c1c(O)c2ccccc2[nH]c1=O	n	8.9µM	n	n	n	n
S=C(NCc1ccco1)Nc1ccccn1	u	n	n	n	n	n
O=C(CCc1c[nH]c2ccccc12)N1CCC(c2c[nH]c3ccccc23)CC1	x	x	n	x	x	x
COc1ccc(N/N=C(/Oc2ccc([N+](=O)[O-])cc2)C(C)=O)cc1	n	n	n	n	-114%	n
CN1CC=C2C(C#N)=C(N)C(C#N)(C#N)[C@H](c3cccc(Cl)c3)C2C1 (stereo partly drawn)	u	11µM	n	n	n	n
c1ccc(C(NCc2cccs2)c2ccccc2)cc1	x	x	n	x	x	x
CSc1ccc(/C=N/NC(=O)c2ccc(C)c(C)c2)cc1	n	n	-48.4	n	n	n
CCCCCCCC(=O)N/N=C/c1ccc([N+](=O)[O-])o1	n	n	n	n	n	u
O=C1CCCc2nccc(-c3ccc(F)cc3)c21	x	x	n	x	x	x
O=C(N/N=C/c1ccc(F)cc1)c1c(O)c2ccccc2[nH]c1=O	n	4.5µM	n	n	n	n
C/C=C/Oc1ccc(C(=O)/C(=C\c2ccncc2)c2nc3ccccc3o2)cc1	x	x	n	x	x	x
CC(C)(C)Cc1c(-c2ccc(Br)cc2)nc2ccc(Cl)cn12	u	u	n	n	n	n
O=C(NCCN1CCN(Cc2ccccc2)CC1)C1c2ccccc2C(=O)N2CCc3ccccc3C12 (stereo not drawn)	n	n	n	n	n	n
COc1cccc(CNC(=O)COc2ccc3c(C)cc(=O)oc3c2)c1	x	x	n	x	x	x
CN(Cc1ccc(F)c(F)c1)S(=O)(=O)c1ccc2c(c1)CCC2	x	x	n	x	x	x
CONC(=O)COc1ccc(C(C)C)c(C)c1	x	x	n	x	x	x
CCC(=O)Nc1nn(C)c2nc3c(C)cccc3cc12	n	n	n	n	-113%	n
Cn1c(-c2ccccc2)c(C(=O)CCl)c2ccccc21	n	n	n	n	n	n
COc1ccc(C)cc1NC(=O)/C=C/c1nc2ccccc2o1	x	x	n	x	x	x
CN(C)C(=O)C12CCC(C)(c3nc4ccccc4nc31)C2(C)C (stereo not drawn)	n	u	n	n	n	n
CCOC(=O)CSc1ncnc2c1sc1nc(N3CCOCC3)c3c(c12)CCCC3	n	n	n	n	-84.2%	n
SMILES	Vif-A3F inh	PINK1 modulator	LDHA block	Glioma ERSR ind	pAkt inh	Vif-APOBEC3G blk
CN(Cc1ccccc1)c1nc2c(c(=O)[nH]c(=O)n2C)n1CCOc1ccccc1	n	n	n	n	-124%	n
O=C(O)c1cc(O)ccc1N=Nc1ccccc1	n	n	n	28µM	n	u
O=S(=O)(NCC1CC1)c1cccc(S(=O)(=O)N2CCCC2)c1	n	n	n	n	-111.5%	n
CC(C)(C)C1CCC(C(=O)NN)CC1 (stereo not drawn)	x	x	n	x	x	x
C=CCN1C(=O)/C(=C2/Sc3ccc(OC)cc3N2C)SC1=Nc1cccc(O)c1	11µM	u	n	n	n	11µM
O=C(O)CN1C(=O)/C(=C\c2cc(Br)ccc2OCc2ccc(Cl)cc2)SC1=S	n	n	-40.2	n	n	n
N#C/C(=C\c1ccc([N+](=O)[O-])o1)C(=O)Nc1ccc(F)cc1	22.4µM	n	n	n	n	u
O=C1CCCC2=C1C(c1ccc(Br)cc1)c1c([nH]c(=S)[nH]c1=O)N2 (stereo not drawn)	n	n	n	n	n	n
CN1/C(=C/C=C(C#N)C#N)C(C)(C)c2ccccc21	u	n	n	n	n	n
COC(=O)C1=C(COc2ccc(F)cc2)NC(=O)NC1c1ccc(C)cc1C (stereo not drawn)	n	11.2µM	n	n	n	n
O=C(O)C(c1c[nH]c2ccc(Br)cc12)N1CCN(c2nsc3ccccc23)CC1 (stereo not drawn)	x	x	n	x	x	x
